# According to PubChem BioAssay AID652245 (The Scripps Research Institute Molecular Screening Center, 2013):
# In all, about 1,600 compounds went through this assay and about 920 (58%) were called active. So high a share suggests a set chosen from earlier hits. Not all results are given here. A number with no mark means an inactive call.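 The calls were made as follows: active = inhibition above the primary screen's cutoff, the mean inhibition of all screened compounds plus 3 SD (cut at about 13% in these data); inactive = the rest.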
# Target: Galanin receptor type 3 (Homo sapiens) (UniProt O60755)
# Sequence (O60755 1-299 limits assumed): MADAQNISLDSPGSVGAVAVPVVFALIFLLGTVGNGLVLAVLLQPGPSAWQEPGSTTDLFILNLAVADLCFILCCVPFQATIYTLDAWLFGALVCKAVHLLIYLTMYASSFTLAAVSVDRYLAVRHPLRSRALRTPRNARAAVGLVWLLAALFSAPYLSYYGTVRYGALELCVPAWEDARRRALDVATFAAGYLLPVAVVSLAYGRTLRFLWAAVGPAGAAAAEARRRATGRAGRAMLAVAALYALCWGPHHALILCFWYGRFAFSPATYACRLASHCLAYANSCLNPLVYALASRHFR
# Test: blockers of human galanin receptor 3 – cell-based, fluorescence, triplicate, confirmation (AID 652245);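 also: 0% = forskolin plus galanin and 100% = forskolin alone with DMSO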
# Details: HEK293 GalR3 CNG cAMP biosensor, membrane potential fluorescence; at 3 µM; stronger effect = higher value
row,SMILES,inhibition
1,COC(=O)C1=C(c2cc3ccccc3s2)C[C@@H]2CC[C@H]1N2C(=O)NCc1cccc2ccccc12,-2.45%
2,COc1ccc(-n2c(-c3ccccc3)nc3ccccc3c2=O)cc1,7.55%
3,CCCCCCCCCCCCn1ccc(=N)cc1,92.6% (active)
